Assay outcomes deposited in PubChem BioAssay by National Center for Advancing Translational Sciences (NCATS).
Most compounds without a hit are left out; they make up all but 4% or so of the library.
Tau fil binding: qHTS Assay for Tau Filament Binding; 2% of 71,000 active; Potency, µM (doses to about 57.1 µM), inactives show at the top dose activity change, negative = inhibition; AID 596, 2007; Microtubule-associated protein tau (Homo sapiens), P10636; recombinant tau filaments, thioflavin S fluorescence, 15 h; filaments grown with octadecylsulfate alongside compound;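 further: on the % scale 0 is the no-effect control and ±100 the full control effect; actives lower thioflavin S fluorescence by blocking filaments or displacing dye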
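ThS-based fibril read: tau 1 uM final, inducer ODS 30 uM final, 37 C for 15 h, ex 450/em 510 nm.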
Casp1 inh: qHTS Assay for Allosteric/Competitive Inhibitors of Caspase-1; Caspase-1 enzyme, Ac-WEHD-AFC fluorogenic rate; 0.03% of 75,000 active; Potency, µM (top dose mostly 57.5 µM), without a hit: top-dose activity change, negative = inhibition, usual class: inhibitors;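 further: plate controls were vehicle for no effect and no substrate for full effect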
Casp7 inh: qHTS Assay for Allosteric/Competitive Inhibitors of Caspase-7 | Potency, µM (top dose mostly 57.5 µM), for inactives: at the highest dose activity change, negative = inhibition, usual class: inhibitors | P55210 | AID 889, 2007 | 0.02% of 75,000 active | recombinant caspase-7, Ac-DEVD-AFC fluorescence rate; active means well fitted inhibition curve with a large enough effect in the main read-out, with a control signal flat, not every such curve was filed as active; inconclusive means small, poorly fitted or top-dose-only effect, or a change in a side signal; further: % of control where 0% means no effect
Target sequence (P55210 24-198 limits assumed): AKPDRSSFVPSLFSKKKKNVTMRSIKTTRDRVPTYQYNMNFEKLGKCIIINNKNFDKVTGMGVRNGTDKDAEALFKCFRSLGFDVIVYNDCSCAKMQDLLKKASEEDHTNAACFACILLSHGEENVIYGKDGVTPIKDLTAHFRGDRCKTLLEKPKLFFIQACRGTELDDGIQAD
Target sequence (P55210 207-303 limits assumed): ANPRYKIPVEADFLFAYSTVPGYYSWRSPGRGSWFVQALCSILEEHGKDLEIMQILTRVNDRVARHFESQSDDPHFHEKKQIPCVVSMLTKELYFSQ
Luciferase inh: qHTS Assay for Inhibitors of Firefly Luciferase. 2.2% of 72,000 active. purified firefly luciferase, luminescence, 8 min. Luciferin 4-monooxygenase (Photinus pyralis), P08659. AID 411, 2009. Potency, µM (doses to about 57.1 µM), without a hit: at the highest dose activity change, negative = inhibition, usual class: inhibitors; further: on the % scale 0 is the no-effect control and ±100 the full control effect; nearly all actives have a fitted effect of over 40% in size
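Firefly luciferase (PKLight detection mix) with 10 uM ATP in pH 7.2 imidazole buffer (KCl, MgCl2, Tween 20, BSA). Compounds tested across a concentration series (qHTS). Luminescence read after 8 min at ambient temperature.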
PK Bst: Pyruvate Kinase; purified pyruvate kinase, luminescence ATP production; ribose 5-phosphate activator present at AC10; Potency, µM; 1.2% of 51,000 active; AID 361, 2006; in the data active means potency below about 11 µM; inconclusive means mostly about 12 µM to 25 µM;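 the screen sought inhibitors and activators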;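 further: scaled between full activation by ribose 5 phosphate and full inhibition by luteolin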
An asterisk follows results filed as active; i = inactive; u = inconclusive; x = no result given; ! = not confirmed by another sample; [ ] = dose if it differs, or a comment. Unless noted, the call rests on the fitted dose curve; in most records, active means well fitted curve in the direction sought with a large enough effect; inconclusive means small, poorly fitted or top-dose-only effect, or another doubt; inactive means no such curve, though single readings can be large; an effect the other way counts as inactive or inconclusive. Potency means the concentration at half of the fitted maximal effect.

SMILES	Tau fil binding	Casp1 inh	Casp7 inh	Luciferase inh	PK Bst
Cc1occc1C(=O)Nc1sc2c(c1C(N)=O)CCCCC2	-7%	-4%	-3%	13µM*	i
COc1cccc(CNc2ccc(S(N)(=O)=O)cc2)c1OC	-1%	-1%	0%	-9%	>57
COCCN(CCOC)C(=O)c1ccc(Cc2nc3ccccc3[nH]2)cc1	x	4%	-2%	x	x
Cc1cc(C(=O)Nc2sc(C)c(-c3ccc(F)cc3)c2C(N)=O)no1	60%	u	-16%	7.9µM*	>57
S=C(c1ccc(-c2ccc(Cl)c(Cl)c2)o1)N1CCOCC1	10µM*	-5%	-5%	7.9µM*	x
COc1cc(C(=O)Nc2ccc3c(c2)OCCO3)c(-n2cnnn2)cc1OC	1%	-1%	1%	3%	>57
O=C(CSc1nnc(-c2ccccc2)o1)c1nnc(-c2ccccc2)o1	4µM*	-11%	-22%	0%	>57
CNC1C(O)[C@@H]2OC(O[C@@H]3C(O)C(O)C(N)C[C@H]3N)C(N)C[C@H]2O[C@H]1O[C@@H]1OC(CO)C(N)C(O)C1O (some centres undefined)	x	-1%	-1%	x	x
CCN(CC(=O)Nc1ccc2c(c1)CCC2)Cc1nc2ccccc2c(=O)[nH]1	0%	-5%	-3%	-1%	>57
COc1ccc(C(=O)/C=C/Nc2cc(C)on2)cc1	10%	-6%	-1%	3.2µM*	x
O=C1CC(c2ccccc2)Cc2nc(NCc3ccco3)ncc21 (centres undefined)	-4%	-1%	-1%	3.2µM*	5.2*
Cc1cc(=O)[nH]c(SCC(=O)N2CCC(C(N)=O)CC2)n1	-1%	-2%	0%	2%	>57
COc1ccc2[nH]c3c(c2c1)CCn1c-3nc2ccccc2c1=O	168%	-14%	-15%	0.63µM*	0.2*
NC(=O)c1cc(-c2ccccc2)nc(N2CCOCC2)n1	-25%	-6%	-10%	2%	4*
O=C(NCCCn1ccnc1)c1cn(-c2ccccc2)nc1-c1ccc(F)cc1	11%	1%	-1%	13µM*	i
COc1cccc(Cn2c(=O)c(-c3ccc(F)c(F)c3)nc3cncnc32)c1	10µM*	-8%	-7%	0%[11.4 µM]	x
CCOC(=O)c1nnc2cc(-c3ccccc3)nn2c1C	16µM*	-2%	-2%	-4%	x
Cc1cc2cc(CNC(=O)Nc3ccccc3)ccc2n1C	20µM*	-5%	-3%	-8%	>57
c1ccc(CSc2nnc(-c3ccco3)n2Cc2ccco2)cc1	-10%	-2%	-1%	2%	>57
O=C(Nc1sc2c(c1C(=O)O)CCCCC2)c1ccco1	12%	-2%	-3%	20µM*	x
O=C(Oc1ccc(-c2cnc3ccccc3n2)cc1)c1ccco1	47%[11.4 µM]	-2%	-1%	5µM*	x
COc1ccc2nc(SCC(N)=O)[nH]c2c1	-4%	-2%	0%	0%	>57
O=C(O)C(F)(F)C(F)(F)C(F)(F)C(F)(F)C(=O)O	-12%[11.4 µM]	-2%[11.5 µM]	0%[11.5 µM]	2%[11.4 µM]	x
CNc1sc(C(=O)c2cccs2)c(N)c1-c1nc2ccccc2s1	5µM*	-3%	-10%	-13%	x
Cc1noc(C)c1-c1cc(N(C)C)ncn1	-6%	0%	1%	-2%[2.29 µM]	x
SMILES	Tau fil binding	Casp1 inh	Casp7 inh	Luciferase inh	PK Bst
CCOC(=O)c1c(O)[nH]c(=O)c(CC)c1C	2%[11.4 µM]	-7%[11.5 µM]	-2%[11.5 µM]	0%[11.4 µM]	x
COc1cc(-c2nnc(-c3cccs3)o2)cc(OC)c1OC	-1%	-2%	2%	-3%	>57
CN(C)c1ccc(-c2nc(Nc3ccncc3)c3ccccc3n2)cc1	10µM*	-12%	-20%	0.4µM*	x
O=C1c2ccccc2C(Nc2ccc3c(c2)OCCO3)N1Cc1ccccc1 (centres undefined)	20µM*	-4%	-4%	1%	x
N#CCSc1nc2cc(C(=O)N3CCC(C(N)=O)CC3)ccc2c2nc3ccccc3n12	5%	3%	0%	-3%	0.47*
O=C(CCNc1ccc(F)c(Cl)c1)c1ccco1	-6%[11.4 µM]	0%	0%	-1%	x
COC(=O)[C@@H]1C[C@H]1[C@@H](NC(=O)c1ccc(Br)cc1)c1ccccc1	-21%	0%	-4%	x	x
